Data on 40 compounds can be found in PubChem BioAssay (Tox21).

Records with an inconclusive call do not appear. A call without a number means that no potency is given here. Values without a mark were called inactive. Active and inactive are the calls of the source. Calls come from the whole dose curve; as a rule, active = well fitted cell-killing curve with a large enough effect in the repeat runs; inconclusive = weak or mixed curves, or effect the other way; inactive = no such curve, though single readings can be large or run the other way.

A short description of this experiment: qHTS assay to identify small molecule agonists of the farnesoid-X-receptor (FXR) signaling pathway - cell viability counter screen (AID 743218). Note: nearly all actives have a fitted effect of over 45% in size. As to conditions: FXR-bla HEK293T viability, CellTiter-Glo luminescence, 16 h; series mostly up to 62.6 µM. From the text: U.S. Tox21 Program National Center for Advancing Translational Sciences [NCATS] NIH Chemical Genomics Center [NCGC] U.S. Environmental Protection Agency [EPA] National Institutes of Environmental Health Sciences [NIEHS] National Toxicology Program [NTP] U.S. Food and Drug Administration [FDA] Tox21 Assay Overview: The farnesoid-X-receptor (FXR), a nuclear hormone receptor, is highly expressed in liver, intestine, kidney and adrenal cortex. Natural ligands of FXR are the bile acids (Cholic acid, Chenodeoxy cholic acid etc). FXR is an important regulator of diverse metabolic pathways, including the bile acid homeostasis, lipid and glucose metabolisms. FXR regulates the expression of target genes by binding either as a monomer or as a heterodimer with the retinoid X receptor (RXR). Numerous studies have reported that FXR exerts protective function during cholestasis, diabetes, liver regeneration, and cancer. To identify compounds that activate FXR signaling, GeneBLAzer FXR-UAS-bla HEK 293T cell line (Invitrogen, Carlsbad, CA) containing a beta-lactamase reporter gene under the control of a UAS response element was used to screen the Tox21 10K compound library. The cytotoxicity of the Tox21 compound library against the FXR-bla cell line was tested in parallel by measuring the cell viability using CellTiter-Glo assay in the same wells.
Tox21 Assay Protocol Summary: FXR-bla cells were dispensed at 5000 cells/5uL/well in 1536-well black wall/clear bottom plates using a Multidrop Combi (Thermo Fisher Scientific, Waltham, MA) dispenser. After the assay plates were incubated at 37 C and 5% CO2 for 5 h, 23 nL of compounds dissolved in DMSO, positive controls or DMSO only was transferred to the assay plate by a Pintool station (Kalypsys, San Diego, CA). The assay plates were incubated at 37C for 16 h. After 1 uL of LiveBLAzerTM B/G FRET substrate was added using a Bioraptr Flying Reagent Dispenser (FRD) workstation (Beckman Coulter, Indianapolis, IN), the plates were incubated at room temperature for 2 h, and fluorescence intensity was measured by an Envision plate reader (PerkinElmer, Shelton, CT). For cell viability readout that measures cytotoxicity, 4uL/well of CellTiter-Glo reagent was added into the assay plates using a Bioraptr FRD. After 30 min incubation at room temperature, the luminescence intensity in the plates was measured using a ViewLux plate reader (PerkinElmer).
Background: qHTS replaces the single test concentration by a dilution series.
For `CCCCCCCCCCCCCC`, the Potency entry is “inactive”.

As for `Cc1cccc(C)c1NC(=O)c1ccccc1C(=O)O`, the Potency result is “inactive”.

As for `CCN(CC)CC(=O)Nc1c(C)cccc1C`, the Potency entry is “inactive”.

As to `CCCCOC(=O)c1ccccc1`, the Potency entry is “inactive”.

As for `CCOC(=O)c1ncn2c1CN(C)C(=O)c1cc(F)ccc1-2`, the Potency entry is “inactive”.

Turning to `COc1ccc2c(c1)C(=O)N(CCc1ccc(S(=O)(=O)NC(=O)NC3CCCCC3)cc1)C(=O)C2(C)C`, the Potency entry was “inactive”.

For the compound `CC(C)(C)c1nnc(NS(=O)(=O)c2ccc(N)cc2)s1`, the Potency result is “inactive”.

Turning to `CCCCCCCCSCC`, the Potency result is “inactive”.

As for `C=C1CC/C=C(\C)CC[C@@H]2[C@@H]1CC2(C)C`, the Potency entry is “inactive”.

For `COc1cc(NS(=O)(=O)c2ccc(N)cc2)nc(OC)n1`, the Potency result was “inactive”.

Consider `BrCCCCCBr`, for which the Potency entry was “inactive”.

For `COCCOC(=O)C1=C(C)NC(C)=C(C(=O)OC(C)C)C1c1cccc([N+](=O)[O-])c1` (stereo not given), the Potency result is “inactive”.

As to `CCOC(=O)[C@H](CCc1ccccc1)N[C@@H](C)C(=O)N1C(=O)N(C)C[C@H]1C(=O)O`, the Potency entry is “inactive”.

Regarding `NCCN1CCOCC1`, the Potency entry is “inactive”.

`C[Si](C)=O`: the viability change, negative = cytotoxic is 5.27% [at 5.95 µM].

Turning to `Nc1ccc2cc(S(=O)(=O)O)cc(O)c2c1`, the Potency entry was “inactive”.

With `O=C1CC(c2ccc(Cl)cc2)CC(=O)N1`, the Potency entry is “inactive”.

For `OCCN(CCO)c1cccc(Cl)c1`, the Potency result is “inactive”.

Regarding `CC(=O)c1sc(C)nc1C`, the Potency entry was “inactive”.

`CN(CCOc1ccc(NS(C)(=O)=O)cc1)CCc1ccc(NS(C)(=O)=O)cc1`: the Potency entry is “inactive”.

In the case of `O=P(O)(O)OP(=O)(O)O`, the Potency entry is “inactive”.

Consider `C[Si](C)(C)C`, for which the Potency entry is “inactive”.

For the compound `c1ccc2nccnc2c1`, the Potency entry was “inactive”.

`CC(C)(C)OC(=O)c1ccc(O)cc1`: the Potency entry was “inactive”.

For the compound `COCCc1ccc(OCC2CO2)cc1` (stereo not given), the Potency entry was “inactive”.

`COc1cc2c(cc1OC)[C@@H]1CC(=O)[C@@H](CC(C)C)CN1CC2`: the Potency result is “inactive”.

`COC(=O)C1CC(=O)C(C(=O)OC)CC1=O` (stereo not given): the viability change, negative = cytotoxic was 25% [at 5.95 µM].

With `COc1ccc(C2CNC(=O)C2)cc1OC1CCCC1` (stereo not given), the Potency entry is “inactive”.

`O=C1c2ccccc2C(=O)c2cc(S(=O)(=O)O)ccc21`: the Potency result was “inactive”.

For `O=C(OCc1ccccc1)C(=O)OCc1ccccc1`, the Potency result is “inactive”.

In the case of `Cc1nc2n(c(=O)c1CCN1CCC(c3noc4cc(F)ccc34)CC1)CCC[C@H]2O`, the Potency result is “inactive”.

Consider `CC(=O)NCc1c(I)c(NC(C)=O)c(I)c(C(=O)O)c1I`, for which the Potency entry was “inactive”.

As to `O=Cc1ccc(Cl)c(Cl)c1`, the Potency entry is “inactive”.

For the compound `Cc1ccc(C=O)cc1C`, the Potency result is “inactive”.

`CCCCCCOc1ccccc1C(N)=O`: the Potency result was “inactive”.

On to `CN=C(NC#N)Nc1ccc(C2=NNC(=O)CC2C)cc1` (stereo not given), for which the Potency result is “inactive”.

On to `O=C(O)c1cc(Br)c(O)c(Br)c1`, for which the Potency result is “inactive”.

Turning to `O=C1c2ccccc2C(=O)N1CCl`, the Potency entry is “inactive”.

Turning to `O=S(=O)(O)c1cc(O)c2ccc(Nc3ccccc3)cc2c1`, the Potency result is “inactive”.

On to `N[C@@H](COP(=O)(O)O)C(=O)O`, for which the Potency result was “inactive”.
